The panel holds about 83,000 compounds, 20% with a hit somewhere; the sample as a whole holds those more often.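 Negative percent growth values reflect cell death: -40 means 40% of the cells present at the start died, and -100 means all died.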 A number with no mark means an inactive call. Active and inactive are the calls of the source. The calls were made as follows: active = growth percent below 10; inactive = the rest.

The assay deals with OVCAR-4 ovarian. Nature of the assay: NCI-60 one-dose screen, 48 h (100 = growth as untreated, 0 = no growth, -100 = all killed). Particulars: 10 µM unless noted.
Regarding `N/C(=N\C(N)=N\c1nc2ccccc2s1)c1cccc(Cl)c1`, the growth is 71.5%. Regarding `CCOC(=O)[C@@H](C)C[C@H](Cc1ccccc1)NC(=O)c1csc([C@@H](C[C@H](C(C)C)N(C)C(=O)[C@@H](NC(=O)[C@H]2C[C@H](O[Si](C)(C)C(C)(C)C)CCN2C)C(C)C)OC(C)=O)n1`, the growth is 17.3% [9.25 µM]. For `COC(=O)/C=C1\S/C(=N\NC(=O)c2cc3ccc2/C=C\c2ccc(cc2)/C=C\3)N(c2ccccc2)C1=O`, the growth is 29.4%. Consider `NNC(=O)c1ccc(-n2nc(-c3ccccc3)c3ccccc32)cc1`, for which the growth was 23.9%. For `NC(=NCCCOc1ccc(F)cc1)Nc1ccc(I)cc1`, the growth is 45.7%. For the compound `N#CC1C(C#N)C(C(=O)c2ccc(Br)cc2)N2c3ccccc3C=CC12` (stereo not drawn), the growth is 43.7%. For `CCN1C(=O)/C(=C/C(=O)OC)S/C1=N\NC(=O)c1cc2ccc1/C=C\c1ccc(cc1)/C=C\2` the value was 89.6%; for `COc1ccccc1/C=C1\Oc2cc(OCCN3CCCC3)ccc2C1=O`, 93.9%. The figure for `Cc1cc2nc3c4ccc(Br)cc4n(CCN(C)C)c3nc2cc1C` is 12.3%. As to `C/C(=N\Nc1cc(C)nc2ccc(Br)cc12)c1ccc([N+](=O)[O-])cc1`, the growth was 47%. Take `COc1cc(C2C3CC4CCCC[C@H]4N3[C@@]3(C(=O)Nc4cc(Cl)ccc43)C2C(=O)c2nc3ccccc3[nH]2)cc(OC)c1OC` (stereo partly drawn): the growth is 56.3%. Take `O=C1OC(Cc2ccccc2)C1c1ccccc1` (stereo not drawn): the growth is 109%.

Turning to `CC(Oc1ccc(C(=O)O)cc1C(F)(F)F)c1ccc(Oc2ccccc2)cn1` (stereo not drawn), the growth is 106%.

In the case of `CC(Sc1nc2ccccc2c(=O)n1CCc1ccc(S(N)(=O)=O)cc1)C(=O)Nc1ccc(Cl)cc1` (stereo not drawn), the growth is 93.2%. Turning to `CC1=CCC(OC(=O)C(C)(O)CCC(O)(C(=O)OC2(C)C=CC(O)(C(C)C)CC2)C(C)C)(C(C)C)CC1` (stereo not drawn), the growth was 109%. For `ClC1=C(Br)C(Br)(Br)C(=C(Br)Br)C1(Br)Br` the value was 99.1%; for `C=C1C(=O)O[C@H]2[C@H]1CC/C(CNC(=O)C(C)c1ccc(CC(C)C)cc1)=C\CC[C@@]1(C)O[C@@H]21` (stereo partly drawn), 29.3%.

As to `CCCCCN1C=C/C(=C\C(=O)N2CCCc3ccccc32)c2ccccc21`, the growth was 75.2%.

Consider `N#Cc1cc(-c2nc3ccccc3s2)c(=O)n(NS(=O)(=O)c2ccccc2)c1N`, for which the growth was 107%. For `CCCOc1ccc(/C=N/Nc2cc(C)nc3ccc(Cl)cc23)cc1` the value was 48.5%; for `Cc1cccc(NC(=O)Nc2ccc(-n3cnc4cc(-c5ccc(O)cc5)ccc43)cc2)c1`, 27.4%. Take `O=c1c2c(c(=O)n1O)c1c3ccc[nH]c3nc1c1nc3[nH]cccc3c12`: the growth is 78.7%.

Consider `O=C(CNCCN1CCOCC1)N1c2cccc3cccc(c23)N(C(=O)CNCCN2CCOCC2)C1c1cn(-c2ccccc2)nc1-c1cccc([N+](=O)[O-])c1`, for which the growth was 90.7%.

With `O=Cc1cc2ccccc2nc1Oc1ccc(C(F)(F)F)cc1`, the growth was 98.6%. Turning to `COc1ccc(C(=O)/C=C/c2cc3ccccc3n3nnnc23)cc1`, the growth is 106%. For `CN1CCN(C(=O)[C@]23CCC(C)(C)C[C@H]2C2=CC[C@@H]4[C@@]5(C)C/C(=C/c6cccnc6)C(=O)C(C)(C)[C@@H]5CC[C@@]4(C)[C@]2(C)CC3)CC1` the value was 58.1%; for `CCN(CC)c1ccc(/C=N/NC(=O)CSc2nc3ccccc3c(=O)n2CCc2ccc(S(N)(=O)=O)cc2)c(O)c1`, 19.7%. Turning to `CCCCCCNC(=O)Nc1ccc2cc3ccc(NC(=O)NCCCCCC)cc3nc2c1`, the growth was 56.9%. The figure for `CCNC(=O)Oc1ccc(/C(=C(\C)c2ccccc2)c2ccc(OCCN(CC)CC)cc2)cc1` is 80.8%; for `CC/C(=C\c1ccc(OC)cc1)C(=O)c1ccc(OC)cc1` it is 77.2%. The figure for `CCc1ccc(CNc2ccc(N3CCOCC3)c(C(=O)O)c2)cc1` is 110%; for `Cc1ccc(NS(=O)(=O)c2ccc(-c3cnc(C4CC4)o3)cc2)cc1C(F)(F)F` it is 69.4%. With `C/C(=N\NC(=O)CSc1nc2ccccc2c(=O)n1CCc1ccc(S(N)(=O)=O)cc1)c1ccccn1`, the growth was 19.5%. For `C=C(CBr)[C@@H]1CC[C@]2(COC(C)=O)CC[C@]3(C)[C@H](CC[C@@H]4[C@@]5(C)CCCNC(C)(C)[C@@H]5CC[C@]43C)[C@@H]12` the value was 50.8%; for `COc1ccc(C(=O)Nc2cccc(C3CCc4c(cc(OC)c(OC)c4OC)O3)c2)cc1` (stereo not drawn), 47.4%. Turning to `N=C(N)c1ccc(OCCCCCCCCCCOc2ccc(C(=N)N)cc2)cc1`, the growth is -95.8% (active).

Take `COc1cc2nc(-c3ccc(Cl)cc3)cc(OCCCN3CCOCC3)c2cc1OC`: the growth was 70.4%.

On to `Brc1ccc2[nH]cc(-c3cncn3CCc3ccccc3)c2c1`, for which the growth was 25.9%.

Values taken from PubChem BioAssay (NCI).
